# Experimental data taken from PubChem BioAssay (NCATS).
# Records with an inconclusive call do not appear. Activity calls are given as the source filed them. Calls follow the shape of the dose curve; as a rule, active = well fitted cell-killing curve with a large enough effect; inconclusive = small, poorly fitted or top-dose-only effect; inactive = no such curve, though single readings can be large or run the other way.
# Experiment: Quantitative High-Throughput drug screen in 47 multiple myeloma cell lines against the NCATS MIPE library collection: JIM3_ECACC cell viability assay (AID 1918963; also: nearly all actives have a fitted effect of over 35% in size)
# Conditions: JIM3 myeloma viability, CellTiter-Glo ATP, 48 h; series mostly up to 45.8 µM
# How it was run: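 Viability readout: CellTiter-Glo luminescence following 5 min room-temperature incubation with reagent. Prior exposure: 48 h, 37C, humidified 5% CO2, 500 cells per well.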
# Potency is read from the fitted curve at half-maximal effect.
row,Structure (SMILES),Potency
1,COc1cc2c(cc1OC)[C@@H]1Cc3ccc(OC)c(OC)c3CN1CC2,inactive
2,COc1cc2ncnc(Nc3cc(Br)c(O)c(Br)c3)c2cc1OC,0.935 µM (active)
3,CNc1nc(-c2ccc3c(N)n[nH]c3c2)cc(N2C[C@@H](C(=O)NC3CCCCC3)CC[C@@H]2C)n1,6.62 µM (active)
4,C[C@@H](O[C@H]1OCCN(Cc2n[nH]c(=O)[nH]2)[C@@H]1c1ccc(F)cc1)c1cc(C(F)(F)F)cc(C(F)(F)F)c1,23.5 µM (active)
5,FC(F)(F)c1ccc(C=Cc2nc(COc3ccc(CCCCn4ccnn4)cc3)co2)cc1,0.332 µM (active)
6,O=C(O)c1ccc(O)c2ncc(N3CCOCC3)cc12,18.7 µM (active)
7,CN(C)CCN(C)C(=O)c1ccc(NC(=O)Nc2ccc(-c3nc(N4CCOCC4)c4ccn(CC(F)(F)F)c4n3)cc2)cc1,0.105 µM (active)
8,COc1cc2c(cc1Cc1cccc(Cl)c1F)c(=O)c(C(=O)O)cn2[C@H](CO)C(C)C,20.9 µM (active)
9,COc1cc(Nc2nc3ccccc3nc2NS(=O)(=O)c2ccc(NC(=O)c3ccc(C)c(OC)c3)cc2)cc(OC)c1,13.2 µM (active)
10,CCC(=C(c1ccc(O)cc1)c1ccc(OCCNC)cc1)c1ccccc1,20.9 µM (active)
11,Nc1nc(Cl)nc2c1ncn2[C@@H]1O[C@H](CO)[C@@H](O)[C@H]1F,0.418 µM (active)
12,CCC[C@H](N[C@@H](C)C(=O)N1[C@@H]2CCCC[C@H]2C[C@H]1C(=O)O)C(=O)OCC,14.8 µM (active)
13,C[C@@H](N)c1ccc(C(=O)Nc2ccnc3[nH]ccc23)cc1,20.9 µM (active)
14,Cc1cc(C(C)Nc2ccccc2)c2nc(N3CCOCC3)cc(=O)n2c1 (configuration not stated),14.8 µM (active)
15,Cc1nc(C(=O)NCC(=O)O)c(O)c2ccc(Oc3ccccc3)cc12,inactive
16,CCNC(=O)c1noc(-c2cc(C(C)C)c(O)cc2O)c1-c1ccc(CN2CCOCC2)cc1,0.0743 µM (active)
17,CN[C@@H]1CN(c2ccc3c(=O)c(C(=O)O)cn(-c4nccs4)c3n2)C[C@@H]1OC,14.4 µM (active)
18,O=C1NC(=O)C(=Cc2ccc(-c3ccc(F)cc3O)o2)S1,inactive
19,Cc1cc(OCCCS(C)(=O)=O)cc(C)c1-c1cccc(COc2ccc3c(c2)OC[C@H]3CC(=O)O)c1,14.8 µM (active)
20,CO[C@@H]1C(N(C)C(=O)c2ccccc2)C[C@H]2O[C@]1(C)n1c3ccccc3c3c4c(c5c6ccccc6n2c5c31)C(=O)NC4=O (some centres not stated),6.62 µM (active)
21,C[C@@]1(C(=O)Nc2ccc(F)nc2)CCCN1c1nc(Nc2cc(C3CC3)[nH]n2)c2cccn2n1,0.0148 µM (active)
22,C[C@H](CCC(=O)O)[C@H]1CC[C@H]2[C@H]3[C@@H](CC[C@]12C)[C@@]1(C)CC[C@@H](O)C[C@H]1C[C@@H]3O,inactive
23,COc1cc2c(cc1OC)CC(=O)N(CCCN(C)C[C@H]1Cc3cc(OC)c(OC)cc31)CC2,inactive
24,CC(C)C[C@H](NC(=O)c1cc2ccccc2s1)C(=O)N1CCN(C(=O)[C@H](CO)NS(=O)(=O)c2ccc(Cl)cc2Cl)CC1,20.9 µM (active)
25,C[C@@H]1[C@H](O)[C@@H](C)C=CC=CC=CC=CC=CC=CC=C[C@H](O[C@@H]2O[C@H](C)[C@H](O)[C@H](N)[C@@H]2O)C[C@@H]2O[C@](O)(C[C@@H](O)C[C@@H](O)[C@H](O)CC[C@@H](O)C[C@@H](O)CC(=O)O[C@H]1C)C[C@H](O)[C@@H]2C(=O)O,3.32 µM (active)
26,Cc1cnc(-c2cc(N3CCN(C(=O)CCS(C)(=O)=O)CC3)ncc2Cl)c(C)c1,inactive
27,COc1ccc2ccc(=O)oc2c1CC=C(C)C,inactive
